Results: ChEMBL document CHEMBL2218924, “A broad activity screen in support of a chemogenomic map for kinase signalling research and drug discovery” (Biochem J, 2013)

Tests used:
[1] = biological target: T1, Mitogen-activated protein kinase 12 (Homo sapiens) (UniProt P53778); details: at 1 µM
T1 sequence (whole entry): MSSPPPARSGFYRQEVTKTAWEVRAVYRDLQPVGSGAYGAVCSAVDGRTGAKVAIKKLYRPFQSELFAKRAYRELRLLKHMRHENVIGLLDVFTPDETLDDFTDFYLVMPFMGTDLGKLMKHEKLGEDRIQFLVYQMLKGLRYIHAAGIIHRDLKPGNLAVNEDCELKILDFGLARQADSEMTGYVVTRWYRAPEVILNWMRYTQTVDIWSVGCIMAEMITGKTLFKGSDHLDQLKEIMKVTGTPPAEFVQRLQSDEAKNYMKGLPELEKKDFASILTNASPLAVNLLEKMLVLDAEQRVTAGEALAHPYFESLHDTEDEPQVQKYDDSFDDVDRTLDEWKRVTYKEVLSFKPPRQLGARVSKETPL

[2] = biological target: T1, Mitogen-activated protein kinase 12 (Homo sapiens); details: at 10 µM

| SMILES | residual activity [1] [%] | residual activity [2] [%] |
| --- | --- | --- |
| CC(=O)c1ccc(N2CCOCC2)cc1O | 110 | 102 |
| COc1ccc(C(=O)Nc2sc3c(c2C(N)=O)CCCC3)cc1OC | 95 | 83 |
| Nc1n[nH]c2nnc(-c3c(-c4ccccc4)nn4ccccc34)cc12 | 91 | 69 |
| O=C1NC(=O)/C(=C/c2ccc3c(c2)OC(F)(F)O3)S1 | 110 | 113 |
| CCOc1cc2ncnc(Nc3cccc(Br)c3)c2cc1OCC | 103 | 98 |
| COc1ccc(OC)c2c(=S)c3ccccc3[nH]c12 | 95 | 91 |
| c1ccc2c(-c3ccncc3)c[nH]c2c1 | 100 | 94 |
| O=C(c1ccccc1)c1ccc(N2CCOCC2)cc1O | 100 | 100 |
| C[C@@H](N)[C@H]1CC[C@H](C(=O)Nc2ccncc2)CC1 | 111 | 111 |
| NCCNc1ncc(C(N)=O)c(Nc2cccc(C(F)(F)F)c2)n1 | 103 | 106 |
| CC(=O)O/N=C1\C(=C2\C(=O)Nc3cc(Br)ccc32)Nc2ccccc21 | 94 | 92 |
| O=C1NC(=O)c2c1c1c3ccccc3[nH]c1n1cncc21 | 95 | 87 |
| c1ccc(-c2cnc(Nc3ccc(OCCN4CCCC4)cc3)s2)cc1 | 115 | 100 |
| Oc1n[nH]c2nnc(-c3c(-c4ccccc4)nn4ccccc34)cc12 | 96 | 90 |
| O=C(Nc1cccc(Nc2cc(Nc3cccc(C(F)(F)F)c3)ncn2)c1)C1CC1 | 94 | 92 |
| CC[n+]1c(/C=C/N(C)c2ccccc2)n(-c2ccccc2)c2ccc(-c3nc4ccccc4s3)cc21 | 111 | 94 |
| COc1cc2nccc(Oc3ccc(NC(=S)NC(=O)c4ccccc4C)cc3)c2cc1OC | 99 | 94 |
| O=C1NC(=O)C(c2c[nH]c3ccccc23)=C1c1c[nH]c2ccccc12 | 99 | 51 |
| O=C1NC(=O)/C(=C\c2ccc3nccnc3c2)S1 | 100 | 61 |
| Nc1ccc2ncnc(NCCc3ccc(Oc4ccccc4)cc3)c2c1 | 107 | 108 |

| SMILES | residual activity [1] [%] | residual activity [2] [%] |
| --- | --- | --- |
| Cc1cccc(-c2[nH]c(C(C)(C)C)nc2-c2ccc3c(c2)OCO3)n1 | 104 | 100 |
| O=C1Nc2ccc(Br)cc2/C1=C\c1cc2c([nH]1)CCCC2 | 115 | 102 |
| N#C/C(=C(\N)Sc1ccc(N)cc1)c1ccccc1C(F)(F)F | 104 | 105 |
| O=C1NC(=O)c2c1c1c3ccccc3[nH]c1c1[nH]c3cc(Br)ccc3c21 | 96 | 88 |
| O=C(O)c1ccc2c3c1cccc3c(=O)n1c3ccccc3nc21 | 106 | 102 |
| CC(C)n1cnc2/c(=N/c3cccc(Cl)c3)nc(NCCO)[nH]c21 | 96 | 99 |
| CCOC(=O)c1c(C)[nH]c(/C=C2\C(=O)Nc3ccccc32)c1C | 99 | 95 |
| Cc1nc2cc3nc(-c4cccs4)cnc3cc2n1C | 114 | 100 |
| COc1cc2ncnc(Nc3ccc(O)c(Br)c3)c2cc1OC | 98 | 97 |
| CCC(=O)Nc1ccc2ncnc(Nc3cccc(Br)c3)c2c1 | 101 | 93 |
| COc1ccc(CNc2nc(N(CCO)CCO)nc3c2ncn3C(C)C)cc1 | 109 | 99 |
| CC(C)n1cnc2c(NCc3ccccc3)nc(NCCCO)nc21 | 100 | 101 |
| O=C1NC(=O)c2cc(Nc3ccc(F)cc3)c(Nc3ccc(F)cc3)cc21 | 99 | 82 |
| Oc1ccc(Nc2nc(-c3ccc(Cl)cc3)cs2)cc1 | 112 | 100 |
| Cn1c2ccccc2c2c3c(c4c5ccccc5n(CCC#N)c4c21)CNC3=O | 61 | 61 |
| COc1ccc2c(c1)c(C1=C(c3c[nH]c4ccccc34)C(=O)NC1=O)cn2CCCN(C)C | 100 | 100 |
| Cn1nc2c3c(cccc31)C(=O)c1ccccc1-2 | 99 | 96 |
| COc1ccc(Cl)cc1NC(=O)Nc1cc(C)nc2ccccc12 | 95 | 85 |
| Cn1cc(/C=C2\C(=O)Nc3ccc(S(N)(=O)=O)cc32)c2ccccc21 | 99 | 104 |
| Cc1ccc(NC2=CC(=O)c3sc(C)nc3C2=O)cc1 | 87 | 102 |
